The campaign covered roughly 67,000 compounds. About 300 (0.45%) showed an effect of 50% or more. The list comes from a sample in which strong results are over-represented; it also holds similar structures and randomly drawn compounds.

The target in this assay is Polyketide synthase Pks13 (Mycobacterium tuberculosis (strain ATCC 25618 / H37Rv)) (UniProt I6X8D2). Put plainly: Mycobacterium tuberculosis Polyketide synthase 13 Thioesterase (PKS13). On the set-up: scale not given: in the data most compounds retested in dose-response had high values. The assay is classed as functional. The conditions noted are these: 30 µM.
Sequence of Polyketide synthase Pks13 (Mycobacterium tuberculosis (strain ATCC 25618 / H37Rv)) (I6X8D2 whole entry): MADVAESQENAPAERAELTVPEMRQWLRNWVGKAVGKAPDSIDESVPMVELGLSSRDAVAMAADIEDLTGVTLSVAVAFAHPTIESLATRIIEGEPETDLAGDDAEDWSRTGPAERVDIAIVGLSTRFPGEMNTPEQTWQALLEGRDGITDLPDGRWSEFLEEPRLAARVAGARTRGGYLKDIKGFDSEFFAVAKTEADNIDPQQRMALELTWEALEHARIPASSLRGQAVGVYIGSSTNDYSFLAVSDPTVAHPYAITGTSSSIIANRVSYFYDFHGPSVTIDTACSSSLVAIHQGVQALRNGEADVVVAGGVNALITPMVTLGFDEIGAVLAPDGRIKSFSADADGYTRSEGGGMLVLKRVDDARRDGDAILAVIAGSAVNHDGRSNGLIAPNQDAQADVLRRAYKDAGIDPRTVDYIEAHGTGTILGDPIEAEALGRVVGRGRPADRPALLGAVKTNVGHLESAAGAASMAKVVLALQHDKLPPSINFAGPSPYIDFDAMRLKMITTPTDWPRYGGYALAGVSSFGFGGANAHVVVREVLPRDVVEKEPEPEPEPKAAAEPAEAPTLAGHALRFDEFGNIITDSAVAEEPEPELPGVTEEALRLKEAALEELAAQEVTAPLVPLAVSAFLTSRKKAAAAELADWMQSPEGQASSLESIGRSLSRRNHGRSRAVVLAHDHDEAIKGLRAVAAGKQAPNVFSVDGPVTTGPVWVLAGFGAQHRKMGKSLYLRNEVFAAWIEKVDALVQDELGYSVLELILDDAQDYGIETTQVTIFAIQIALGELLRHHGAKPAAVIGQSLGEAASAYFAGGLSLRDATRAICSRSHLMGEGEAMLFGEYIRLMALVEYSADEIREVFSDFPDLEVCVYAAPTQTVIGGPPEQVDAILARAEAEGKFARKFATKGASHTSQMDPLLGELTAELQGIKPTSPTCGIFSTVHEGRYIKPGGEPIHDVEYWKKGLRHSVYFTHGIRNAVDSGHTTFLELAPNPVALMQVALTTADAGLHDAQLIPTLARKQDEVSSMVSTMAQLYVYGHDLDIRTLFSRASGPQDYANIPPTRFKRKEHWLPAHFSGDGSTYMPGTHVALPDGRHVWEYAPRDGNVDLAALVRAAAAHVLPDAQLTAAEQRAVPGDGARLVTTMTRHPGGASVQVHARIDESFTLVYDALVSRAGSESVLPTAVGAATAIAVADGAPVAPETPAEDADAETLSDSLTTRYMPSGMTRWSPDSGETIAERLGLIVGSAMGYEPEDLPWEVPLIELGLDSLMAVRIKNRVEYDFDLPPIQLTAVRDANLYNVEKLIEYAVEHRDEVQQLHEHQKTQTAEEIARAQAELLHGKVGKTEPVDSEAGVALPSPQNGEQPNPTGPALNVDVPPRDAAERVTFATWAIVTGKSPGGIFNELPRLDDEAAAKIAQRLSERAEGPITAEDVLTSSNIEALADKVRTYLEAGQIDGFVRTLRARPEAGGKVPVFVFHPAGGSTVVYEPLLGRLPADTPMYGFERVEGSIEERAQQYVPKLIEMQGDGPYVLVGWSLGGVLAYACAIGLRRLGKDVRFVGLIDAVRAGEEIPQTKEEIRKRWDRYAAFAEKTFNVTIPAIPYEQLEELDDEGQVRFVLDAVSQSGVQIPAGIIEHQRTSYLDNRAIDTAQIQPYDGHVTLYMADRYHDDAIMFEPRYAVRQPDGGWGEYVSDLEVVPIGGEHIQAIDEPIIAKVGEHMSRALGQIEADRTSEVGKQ
Take `Cc1ncc2c(n1)CN(CC1CCCCO1)CC2` (stereo not drawn): the Percent Effect was -13.3%.

As to `CC(=O)c1cc(CN2C[C@H]3CC[C@@H]2CN(S(=O)(=O)N(C)C)C3)cs1`, the Percent Effect amounted to -12.2%. To `CC1=CC[C@@H]2CN(C(=O)c3ccc(-c4cc[nH]n4)cc3)C[C@@H]2C1` belongs -21.5%; to `Cc1csc(CCNCc2cnc3c(c2)c(C)nn3C)n1`, -13.2%. In the case of `Cn1nc(C2CCCN2)c2c(C(=O)NCC(F)(F)F)cc(C3CC3)nc21` (stereo not drawn) it was 119%; in that of `CN(C)C(=O)CO[C@H]1CN(Cc2ccsc2)[C@@H]2COC[C@H]12`, -4.76%. To `CC(C)C(=O)N1CCN(C(=O)c2cscn2)[C@H]2CS(=O)(=O)C[C@H]21` belongs -12.2%; to `CN1CCN(C(=O)[C@H]2C[C@H]3[C@H](CCN3Cc3nccs3)O2)CC1`, -17.5%.

As for `O=C(c1cccs1)N1C[C@@H]2OCCN(CC3CCCO3)[C@@H]2C1` (stereo partly drawn), the Percent Effect is 8.57%.

For the compound `CN1CCc2ccc(NCc3cccs3)cc2C1=O`, the Percent Effect is 126%. As for `OCCCN1CCCC1c1nc(Cc2ccc(F)cc2)no1` (stereo not drawn), the Percent Effect is 11.8%.

For `CCN(CCC(F)(F)F)C(=O)Nc1cccc(N2CCOCC2)c1`, the Percent Effect was -2.57%. In the case of `CCN(Cc1nc2c(cnn2C)c(=O)[nH]1)c1ccccc1` it was 66.8%; in that of `COC(=O)CNC(=O)c1scnc1C`, -29.3%; in that of `CC(=O)N1CCO[C@@H]2CN(C(=O)NCc3ccccc3)CC[C@@H]2C1`, -30.5%. With `CNCCNc1ccc(-c2nc(-c3cccc(OC)c3OC)no2)cn1`, the Percent Effect was -36.1%. For the compound `CN(C)C(=O)c1cnc(-c2ccc3c(c2)OCO3)s1`, the Percent Effect came to 70.4%.

With `Cc1ccc(N2CCCC3(COCCN(c4nccs4)C3)C2)nn1` (stereo not drawn), the Percent Effect worked out at -10.9%. In the case of `COC(=O)NCC(=O)NCC(C)(C)c1cccc(C(F)(F)F)c1`, the Percent Effect is -4.12%. With `NC(=O)N1CCCN(CCc2nc(-c3cccc(Cl)c3)no2)CC1`, the Percent Effect is 55.5%. For `CC(C)CN1C[C@H]2CCN(C(=O)NC3CCCC3)CC[C@H]2S1(=O)=O`, the Percent Effect is 6.92%. On to `Fc1ccccc1Cc1noc(CN2CC[C@@H]3CCCC[C@H]3C2)n1`, for which the Percent Effect is -29.1%. With `CN(C)c1ccc(C(=O)N2CCN(C(=O)N3CCCCC3)CC2)nn1`, the Percent Effect is 65.3%.

Take `Cn1cc(-c2cc(C(F)F)n3nc(CCC(=O)O)nc3n2)cn1`: the Percent Effect is 51.2%. For the compound `CCOc1cccc(CNc2cncc(-n3cccn3)n2)c1`, the Percent Effect is -63.1%.

Regarding `OCC1(CCOc2ccccc2)CCCN(c2ccc(Cl)cn2)C1` (stereo not drawn), the Percent Effect stood at 56.5%.

In the case of `NC(=O)COc1ccc(CN2CC[C@@]3(O)CCCC[C@H]3C2)cc1Cl`, the Percent Effect was -1.23%.

On to `O=C(c1ccccc1)N1C[C@@H]2CC[C@H](C1)N(Cc1cc(F)ccc1Cl)C2`, for which the Percent Effect is 3.66%. Take `c1ccc2c(c1)CCN(c1ncnc3sc4c(c13)CCNC4)C2`: the Percent Effect is -23.8%. To `Cc1ccccc1S(=O)(=O)N[C@@H]1CC[C@@H](N2CCNC(=O)C2)[C@@H]1O` belongs 53%; to `Cc1nn(C)cc1-c1ccnc(N(C)Cc2ccc(F)cc2)n1`, -13.2%; to `CC(C)N(C)C[C@H]1C[C@@H]2CN(Cc3ccco3)C[C@@H]2O1`, -28.7%.

Regarding `Cc1cc(-c2cnn(CCNC(=O)c3snnc3C)c2C2CC2)on1`, the Percent Effect was found to be 90.2%.

On to `O=C(CCn1cncn1)N1C[C@H]2CC[C@@H]1CN(Cc1ccncc1)C2`, for which the Percent Effect amounted to 0.614%. Take `NC(=O)CCSc1n[nH]c(-c2ccc3c(c2)CCC3)n1`: the Percent Effect was -2.85%. In the case of `CN(C)C(=O)CO[C@@H]1CC[C@H]2[C@H]1OCCN2c1ncc(F)cn1` it was -1.97%; in that of `O=S(=O)(c1ccc(N2CCCCC2)c2nonc12)N1CCCCC1`, 29.3%; in that of `CC(=O)N1CCCN(C(=O)NCc2ccc(-c3ccn[nH]3)cc2)CC1`, -4.03%. In the case of `c1ccc(CCCN2CC[C@H](c3nnc(-c4ccccc4)o3)C2)cc1`, the Percent Effect worked out at 96.4%. Take `Cc1cc(-c2cnc(NC3CCCC3)nc2-c2ccco2)on1`: the Percent Effect was 27.1%. To `CCc1nc(C2CCCN2C(=O)c2ncoc2CC)no1` (stereo not drawn) belongs -6.87%; to `Cc1nc(CNC(=O)NC(C)c2ccc3c(c2)OCCCO3)cs1` (stereo not drawn), -3.62%; to `CC1(C)Cc2ccccc2-c2nc(NCCO)[nH]c(=O)c21`, 88.1%.

Consider `COc1cccc(CNC[C@@]2(COc3cccnc3)C[C@@H](O)[C@@H](O)C2)c1`, for which the Percent Effect is 3.65%. Take `Cn1cc(CN2C[C@H]3CCN(C(=O)c4cscn4)C[C@H]3C2)cn1`: the Percent Effect stood at -3.8%. To `CCC1(C)Cc2ccccc2-c2nc(NCCCO)nc(O)c21` (stereo not drawn) belongs 37.9%. Turning to `Cc1nc(-c2ccc(Cl)s2)sc1C(=O)O`, the Percent Effect was found to be 11.9%. To `COc1cccc(-c2noc(-c3ccc(NCC4CC4)nc3)n2)c1OC` belongs 36.1%; to `Cc1cc(S(=O)(=O)Nc2cccc(OC(F)F)c2)sc1C(=O)O`, 72.8%; to `CO[C@@H]1CC[C@H]2[C@H]1OCCN2CC1CC1`, -4.52%.

In the case of `Cc1ccccc1CN1CC[C@H]2C[C@H](C(=O)N(C)C)O[C@H]2C1`, the Percent Effect stood at -13.3%. For `Cc1ccccc1CN1C[C@@H]2OCC(=O)N(CC(N)=O)[C@@H]2C1`, the Percent Effect was -35.3%. As to `Cc1nc(CN2C[C@H]3C[C@H](C(=O)NCC4CC4)N(C)[C@H]3C2)cs1`, the Percent Effect is 16.8%. In the case of `Cc1c[nH]c(C(=O)N2C[C@H]3CC[C@@H]2CN(Cc2cscn2)C3)n1` it was -15.7%; in that of `COCCN(C)CC(=O)N1C[C@H]2CC[C@@H]1CN(C(=O)c1ccncc1)C2`, -9.17%; in that of `CC(C)c1nnc(CN2CCCC3(CC2)CN(C)C(=O)O3)o1` (stereo not drawn), -10.9%. Regarding `O=C(C[C@@H]1COC[C@H]2CN(C3CCC3)C[C@@H]12)NCc1cccnc1`, the Percent Effect was found to be 0.641%.

With `NS(=O)(=O)Cc1ccc(CNc2cncc(-n3cccn3)n2)cc1`, the Percent Effect was 133%.

The record behind these values is ChEMBL document CHEMBL3988442, “University of Dundee, Small-Polar-MMV Screening Library” (2021).
